Inconclusive results are not listed. Values without a mark were called inactive. The source made the active and inactive calls. Calls come from the whole dose curve; as a rule, active = well fitted inhibition curve with a large enough effect; inconclusive = small, poorly fitted or top-dose-only effect; inactive = no such curve, though single readings can be large or run the other way.
Potency is the fitted concentration of half-maximal effect.

The test relates to Zika virus NS2B-NS3 protease (unlinked). In words: Optimization of GU AMC qHTS for Zika virus inhibitors: Unlinked NS2B-NS3 protease assay (AID 1347151).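 For activity change, negative = inhibition: 0% = no-inhibitor control and -100% = no-enzyme control.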 Note: nearly all actives have a fitted effect of over 80% in size. Conditions: recombinant ZIKV NS2B-NS3 protease, fluorogenic AMC substrate; series mostly up to 52.5 µM; activity change, negative = inhibition: at the top concentration. In a few lines: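 Unlinked protease (25 nM final); buffer 10 mM Tris-HCl pH 8.0 + 0.01% Tween 20; AMC substrate; 15 min RT, dark; Δfluorescence normalized to no-inhibitor/no-enzyme controls; 4-parameter Hill fit.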
Background: In qHTS, concentration-response curves come from the screen itself.
For `CCN1C[C@@]2(COC)C3[C@@H](OC)C4[C@@H]1C3([C@@H]1C[C@]3(O)[C@H](OC(=O)c5ccccc5)[C@@H]1[C@]4(OC(C)=O)[C@@H](O)[C@@H]3OC)[C@H](OC)C[C@H]2O`, the “activity change, negative = inhibition” value is 6.25%.
With `Ic1ccccc1CNC1C2CCN(CC2)C1C(c1ccccc1)c1ccccc1` (stereo unspecified), the “activity change, negative = inhibition” value is 1.32%.
As for `Oc1ccc2c3c1O[C@H]1c4oc5ccccc5c4C[C@@]4(O)C(C2)N(CC2CC2)CCC314` (stereo partly specified), the “activity change, negative = inhibition” value is -25.3%.
Turning to `CC(C)(C)c1cc(C=C(C#N)C#N)cc(C(C)(C)C)c1O`, the Potency was 10.6 µM (active).
Turning to `CC(=O)OCC1=C(C(=O)O)N2C(=O)[C@@H](NC(=O)CCC[C@@H](N)C(=O)O)[C@H]2SC1`, the “activity change, negative = inhibition” value is 18.2%.
Still for that read-out and setting: for `COC(=O)N1CCN(C(=O)Cc2ccc(Cl)c(Cl)c2)C(CN2CCCC2)C1` (stereo unspecified) the value was -2.9%.
On the same count and under the same terms, under `CC(N)Cc1c[nH]c2ccc(O)cc12` (stereo unspecified) stands 1.39%.
Consider `C=CCN1CCC23c4c5ccc(O)c4O[C@H]2C(=O)CC[C@@]3(O)C1C5` (stereo partly specified), for which the “activity change, negative = inhibition” value is 5.01%.
Consider `CN1CCC(c2c[nH]c3ccc(O)cc23)CC1`, for which the “activity change, negative = inhibition” value is -17.1%.
For the compound `COc1ccc2[nH]c3c(c2c1)CCNC3`, the Potency is 26.7 µM (active).
Consider `COc1ccc2[nH]cc(CCN)c2c1`, for which the “activity change, negative = inhibition” value is -21.7%.
The same measure, in the same setting: for `NC(=O)c1ccc(OCC(O)CN2CC=C(c3ccc(F)cc3)CC2)cc1` (stereo unspecified) the value was -2.47%.
Take `C[N+]1(C)CCc2cc3c(cc2[C@H]1[C@@H]1OC(=O)c2c1ccc1c2OCO1)OCO3`: the “activity change, negative = inhibition” value was -5.22%.
Still for that read-out and setting: for `CC(N)Cc1c[nH]c2ccc(OCc3cccs3)cc12` (stereo unspecified) the value was 21.7%; for `CC(C)(O)[C@@H]1C2OC(=O)[C@@H]1[C@]1(O)C[C@H]3O[C@]34C(=O)O[C@H]2[C@]14C` (tested in a mixture with another compound), 4.79%; for `CCCN(CCC)[C@@H]1CCc2cccc(O)c2C1`, -4.67%.
The same measure, in the same setting: under `N=C(N)c1ccc(CS(=O)(=O)F)cc1` stands 2.14%.
Take `Cc1c2ccncc2c(C)c2c1[nH]c1ccccc12`: the Potency is 21.2 µM (active).
Take `O=C1CC[C@@]2(O)C3Cc4ccc(O)c5c4C2(CCN3CC2CC2)[C@H]1O5` (stereo partly specified): the “activity change, negative = inhibition” value was 0.222%.
As for `CN1CCC[C@@H]1Cc1c[nH]c2ccc(Nc3ncccc3[N+](=O)[O-])cc12`, the “activity change, negative = inhibition” value is -15.9%.
`CCNC(=O)[C@H]1O[C@@H](n2cnc3c(N)ncnc32)[C@H](O)[C@@H]1O`: the “activity change, negative = inhibition” value was 10.5%.
As to `Cc1[nH]c2ccc(O)cc2c1CCN`, the “activity change, negative = inhibition” value is -12.1%.
Still for that read-out and setting: for `Nc1ccc(CCN2CCN(c3cccc(C(F)(F)F)c3)CC2)cc1` the value was -6.19%; for `Clc1ccc(N2CC3CCC(C2)N3)nn1`, -7.58%.
On to `CO[C@H]1CC=C2CCN3CCC4=C(CC(=O)OC4)[C@]23C1`, for which the “activity change, negative = inhibition” value is 8.93%.
On the same count and under the same terms, under `CCOC(=O)c1ncn2c1[C@@H]1CCCN1C(=O)c1cc(OC)ccc1-2` stands -0.767%; under `Cc1o[nH]c(=O)c1CC(N)C(=O)O` (stereo unspecified), 0.0389%.
For the compound `O=[N+]([O-])c1ccc2nc(N3CCNCC3)ccc2c1`, the “activity change, negative = inhibition” value was -17.6%.
On to `CN1CC[C@@]2(C)c3cc(OC(=O)Nc4ccccc4)ccc3N(C)[C@@H]12`, for which the “activity change, negative = inhibition” value was 0.419%.
`CCCN(CCC)[C@H]1CCc2c(F)ccc(O)c2C1`: the “activity change, negative = inhibition” value was -3.12%.
For the compound `Oc1ccc2c3c1O[C@H]1c4[nH]c5ccccc5c4C[C@@]4(O)C(C2)N(CC2CC2)CCC314` (stereo partly specified), the “activity change, negative = inhibition” value was -8.3%.

The values are drawn from PubChem BioAssay (NCATS).
